The text below walks through data of PubChem BioAssay (NCI).

Structures are written as SMILES. This is part of a sample that, as a whole, favours compounds with a hit. Of some 83,000 tested, about 20% had one in any assay.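 Results are percent growth after 48 hours of single-concentration exposure. 100 means growth as in untreated cells, lower positive values show inhibition; negative values down to -100 show cell death.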 A number with no mark means an inactive call. Active and inactive are the calls of the source.

In this assay the test system is HOP-62 NSCLC. Put plainly: NCI-60 one-dose screen, 48 h (100 = growth as untreated, 0 = no growth, -100 = all killed). Conditions: 10 µM unless noted. The protocol:
Growth inhibition of the HOP-62 human Non-Small Cell Lung tumor cell line is measured as a screen for anti-cancer activity. Cells are grown in 96 well plates and exposed to the test compound for 48 hours. Compounds are tested at a single concentration, which is 10^-5 M for most compounds. The reported endpoint is percent growth (GI% or GIPRCNT), where numbers from 0 - 100% represent growth inhibition, and numbers from -100% - 0 represent cell death. For example, a value of 40 represents 60% growth inhibition. A value of 0 means no net growth occurred over the course of the experiment. A value of -40 indicates 40% of cells at the beginning of the experiment died by the end of the experiment. A value of -100 means all cells are dead at the end of the experiment.
NCI-60 Human Tumor Cell Lines Screen was performed using the standard one-dose NCI protocol, which is described in more detail at https://dtp.cancer.gov/discovery_development/nci-60/default.htm.
Compounds with GIPRCNT values below 10 were considered active. Activity score was based on GIPRCNT using the following formula: […]
Score is 0 for GIPRCNT values of 100 or above, 50 for GIPRCNT values of 0, and 100 for GIPRCNT values of -100.
For the compound `COc1cccc(-c2nc3occn3c2-c2ccnc(NCCCNS(=O)(=O)c3ccc(C(F)(F)F)cc3)n2)c1`, the growth was 103%.

For the compound `O=C1c2ccc3c4c(ccc(c24)C(=O)N1CCCNCc1ccccc1F)C(=O)N(CCCNCc1ccccc1F)C3=O`, the growth was -29.7% (active).

Take `Cn1c(N2NC(=O)C(N=Nc3ccc(S(N)(=O)=O)cc3)C2=O)nc(-c2ccco2)c(C#N)c1=O` (stereo not given): the growth is 96.4%.

On to `CC(=O)O[C@@H]1C2CCC3C(CC[C@@]4(C)C3CC[C@@H]4C(C)N(C)C)[C@@]2(C)CC[C@@H]1NC(=O)C=C(C)C` (stereo not given in full), for which the growth is -26.1% (active).

As for `COc1ccc(C(=O)c2cc(C)c(OC)c(C)c2)c(OC)c1N(C(=O)CCl)C(=O)CCl`, the growth is 9.36% (active).

On to `Cc1ccc(/C=C(/C#N)n2nnc3cccc(F)c32)cc1`, for which the growth is 21.8%.

With `C#CCNC(=O)[C@]1(C)CC[C@]2(C)CC[C@@H]3C(=CC[C@H]4[C@@]3(C)CC[C@H]3C(C)(C)C(=O)CC[C@]43C)[C@@H]2C1`, the growth was 101%.

For the compound `Cc1cc2nc3c4cc(C=O)ccc4n(CCN(C)C)c3nc2cc1C`, the growth is 7.67% (active).

Turning to `COc1ccc(/C=C2\Oc3cc(OCCCN4CCCCC4)ccc3C2=O)cc1OC`, the growth was 85.7%.

Turning to `COc1cc2c(=O)n(CCCN(C)C)c3c4cc5c(cc4ccc3c2cc1OC)OCO5`, the growth is 38%.

On to `CC(C)(C)[Si](C)(C)OC1[C@@H](O[Si](C)(C)C(C)(C)C)[C@@H](CNC(=O)NC(=O)CCl)O[C@H]1n1cnc2c(NC(=O)Nc3ccccc3)ncnc21` (stereo not given in full), for which the growth was -95.5% (active).

Regarding `COC1=CC(=O)c2ccccc2C1=O`, the growth was 44.9%.

`C=C(CBr)[C@@H]1CC[C@]2(COC(C)=O)CC[C@]3(C)[C@H](CC[C@@H]4[C@@]5(C)CCCNC(C)(C)[C@@H]5CC[C@]43C)[C@@H]12`: the growth is 67.9%.

With `O=C(c1ccccc1)N1N=C(c2ccc(-n3ccc(C(F)(F)F)n3)c(F)c2)CC1c1ccc[nH]1` (stereo not given), the growth was 122%.

Regarding `CCN1CCN(CCNc2nccc(-c3c(-c4cccc(OC)c4)nc4occn34)n2)S1(=O)=O`, the growth was 129%.

For `C=C(C)[C@@H]1CC[C@]2(C(=O)N3CCN(C)CC3)CC[C@]3(C)[C@H](CC[C@@H]4[C@@]5(C)C/C(=C/c6cccnc6)C(=O)C(C)(C)[C@@H]5CC[C@]43C)[C@@H]12`, the growth is 88.4%.

As to `COc1ccc(-c2nc([C@@H](C)Sc3nc(N)cc(N)n3)c(C)s2)cc1OCCN1CCOCC1`, the growth is 94.5%.

Consider `O=C(Cn1c[n+](CC(=O)c2ccc(-c3ccccc3)cc2)c2ccccc21)Nc1cccc2cccnc12`, for which the growth was 43.2%.

Take `O=C(/C=C(/C=C/c1coc2ccccc12)OB(F)F)/C=C/c1coc2ccccc12`: the growth was 113%.

As for `O=C(CCN1CCCC1)Nc1ccc2c(Nc3ccc(F)cc3)c3ccccc3nc2c1`, the growth was -12.5% (active).

Regarding `O=C(Cc1ccccc1)NNc1nc(Cl)nc(N2CCN(C(c3ccccc3)c3ccccc3)CC2)n1`, the growth was 98.6%.

With `COC(=O)N[C@H]1CCc2c(Cl)c(OC)c(OC)c(OC)c2-c2ccc(SC)c(=O)cc21`, the growth is 38%.

Take `Nc1n[nH]c2cccc(C#Cc3cccc(C(=O)Nc4cccc(C(F)(F)F)c4)c3)c12`: the growth was 67.7%.

With `COc1ccc(C(=O)C2C(C#N)C(C#N)C3c4ccccc4C=CN23)cc1` (stereo not given), the growth is 92.9%.

With `COc1cc2nc(-c3ccc(Cl)cc3)cc(OCCCN3CCCCC3)c2cc1OC`, the growth was 54.7%.

In the case of `CCOC(=O)CCN(CC(C)C)C(=S)Nc1ccccc1`, the growth was 120%.

In the case of `Cn1cc(CC2CC(=O)N(c3ccccc3)C2=O)sc1=NC(=O)c1ccccc1` (stereo not given), the growth was 92.9%.

As for `CCN(CC)CCOc1ccc(NC(=O)C(C(C)C)N2C(=O)/C(=C/c3ccc(Br)cc3)SC2=S)cc1` (stereo not given), the growth is 104%.

In the case of `Cc1c(C(=O)NCCC(=O)NO)sc2ncnc(Nc3ccc(NC(=O)Nc4cccc(C(F)(F)F)c4)cc3)c12`, the growth was 102%.

On to `CCOC(=O)c1ccc2c(c1)ncn2-c1ccc(NC(=O)Nc2cccc(C)c2)cc1`, for which the growth was 81.8%.

Take `CCCCCCCCCCCCCCCC[N+]1(C)CCN(SN2CC[N+](C)(CCCCCCCCCCCCCCCC)CC2)CC1`: the growth is 56.6%.

For the compound `O=S(=O)(NCCCNc1nccc(-c2c(-c3cccc(O)c3)nc3occn23)n1)c1ccc(Cl)cc1`, the growth was 114%.

For the compound `Cn1ccnc1C(=O)/C=C/c1ccc(CC(=O)Nc2ccc(Cl)cc2)cc1`, the growth is -21.2% (active).

Consider `CCSCC1CC(O)(c2ccccc2)CC(c2ccc(F)cc2)O1` (stereo not given), for which the growth was 26.2%.

`CN(C)c1ccc(Nc2c3ccccc3nc3cc(NC(=O)CCN4CCCC4)ccc23)cc1`: the growth was -8.55% (active).

Turning to `CC(C)c1ccc(Nc2ccc3c(OCCCN4CCN(C)CC4)cccc3n2)cc1`, the growth is 64.1%.

`O=C1/C=C/[C@@H](O)[C@@H]2C[C@@H](O)C[C@H]2/C=C/CCC[C@H](CCc2ccc3ncccc3c2)O1`: the growth is 15.3%.

With `N#CC1C(C#N)C(C(=O)c2ccc(Br)cc2)N2c3ccccc3C=CC12` (stereo not given), the growth is 75.1%.

As to `COc1ccc2c(c1)oc1c(C)c3c(c(C)c12)C(=O)N(CCN1CCOCC1)C3=O`, the growth is 101%.

Consider `O=C1Nc2cc(Cl)ccc2/C1=C\c1c(-c2ccc(F)cc2)nc2ccccn12`, for which the growth is 3.44% (active).
